Screening data deposited in PubChem by several laboratories.
An excerpt weighted towards active compounds, which were near 4.3% of everything screened.
NR3A LBD binder: binders of NR3A ligand-binding domain, primary screen, biophysical, differential scanning fluorimetry, uHTS | Glutamate receptor ionotropic, NMDA 3A (GRIN3A) ligand-binding domain | NR3A LBD differential scanning fluorimetry, Tm shift; 0% = protein alone, 100% = glycine-bound protein | Tm shift relative to glycine control, % at 25 µM | 340,000 tested, 2.5% active;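 active = melting temperature shift of at least 10% of the positive control shift, at one fixed dose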
NALP1 yeast inh: NALP1 inflammasome inhibitors in reconstituted yeast, colorimetric, S. cerevisiae, triplicate retest; S. cerevisiae NALP1/ASC/caspase-1 growth, X-gal OD620, 72 h; inhibition, % at 10 µM; 280,000 tested, 0.61% active; in the data active = inhibition mostly above about 24%, no sharp cut-off; inactive = mostly below about 32%
dFosB activator: activators of delta FosB homodimer, primary screen, biochemical, fluorescence polarization, TAMRA-CDK5 oligo, single point; Protein FosB (Mus musculus), P13346; purified delta FosB; percent of positive-control signal above neutral wells; activation, % at 25 µM; 340,000 tested, 0.99% active;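 active = mean activation above about 17%, with every replicate also reaching it, limit read from the data, passing the limit was not always enough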
Target sequence (P13346 whole entry, looked up): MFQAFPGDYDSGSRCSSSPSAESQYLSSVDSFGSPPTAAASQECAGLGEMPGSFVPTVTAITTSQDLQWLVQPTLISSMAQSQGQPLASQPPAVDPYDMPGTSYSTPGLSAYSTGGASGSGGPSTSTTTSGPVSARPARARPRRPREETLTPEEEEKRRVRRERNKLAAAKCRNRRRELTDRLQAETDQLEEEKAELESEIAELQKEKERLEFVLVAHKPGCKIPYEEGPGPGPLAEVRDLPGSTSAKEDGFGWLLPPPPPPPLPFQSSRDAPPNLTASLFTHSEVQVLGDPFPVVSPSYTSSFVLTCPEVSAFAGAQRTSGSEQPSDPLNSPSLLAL
Yeast superoxide: reduction of superoxide in aged yeast, primary screen, HTS; S. cerevisiae aged cells, superoxide DHE fluorescence; active compounds read low; superoxide response (% of plate mean), % at 10 µM; 330,000 tested, 0.18% active; AID 2690, 2010;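 active = superoxide response under a set limit, about three screen SD below normal, cut at about 65% in these data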;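 note: yeast aged for seven days with compound at 30 °C before DHE staining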
UBC13 polyUb: UBC13 polyubiquitin chain formation inhibitors, primary screen, biochemical, TR-FRET, uHTS | AID 485273, 2010 | 330,000 tested, 0.47% active | inhibition, % at 20 µM; in the data active = inhibition above about 45%, passing the limit was not always enough
Target sequence (P61088 whole entry, looked up): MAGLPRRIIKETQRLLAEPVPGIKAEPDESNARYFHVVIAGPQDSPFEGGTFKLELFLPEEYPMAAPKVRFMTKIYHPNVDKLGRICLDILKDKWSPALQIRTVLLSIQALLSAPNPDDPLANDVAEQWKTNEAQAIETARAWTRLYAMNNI
Casp3 counter: CASP3 inhibitor validation, counterassay for project on UBE2N polyubiquitination blockers, biochemical, one dose; shares compounds with UBC13 polyUb; Recombinant caspase-3, Caspase-Glo 3/7 luminescence, 60 min; inhibition, % at 20 µM; 1,400 tested, 4% active; AID 488856, 2010;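 active = mean inhibition across replicates above about 26%, limit read from the data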
UBC13 confirm: UBC13 polyubiquitination inhibitors, single-point retest, confirmation, biochemical, TR-FRET, single concentration; 1,400 tested, 68% active; shares compounds with UBC13 polyUb; inhibition, % at 10 µM; in the data active = inhibition above about 45%
Large screens that a line does not name were inactive (follow-up assays come after a bar, where shown).

COc1cc(/C=C/C(=O)O)cc(S(=O)(=O)N2CCN(S(=O)(=O)c3ccc(Cl)cc3)CC2)c1OC	none
C[C@@H](CN1CCC[C@H]1CN1C(N)=NC[C@@H]1Cc1ccccc1)N1C[C@@H](Cc2ccccc2)N(CCc2ccc(Cl)c(Cl)c2)C1=N	UBC13 polyUb 63 (no result: NALP1 yeast inh) | Casp3 counter inactive | UBC13 confirm 70
CC(C)c1nc(SCC(=O)Nc2cccc3ccccc23)n[nH]1	none (no result: NALP1 yeast inh)
COc1ccc(C2CC(c3ccccc3)=NN2c2ccc(N)cc2)cc1 (configuration not stated)	none
Cc1cc(N2CCN(C)CC2)nc2ccc(NC(=S)N3CCN(c4ccc(F)cc4)CC3)cc12	UBC13 polyUb 47 | Casp3 counter inactive | UBC13 confirm inactive
C[C@@H]1O[C@@H](O[C@H]2[C@H](Oc3cc(O)c4c(c3)OC(c3ccc(O)cc3)CC4=O)O[C@H](CO)[C@@H](O)[C@@H]2O)[C@H](O)[C@H](O)[C@H]1O (some centres not stated)	UBC13 polyUb 97 (no result: NALP1 yeast inh) | Casp3 counter inactive | UBC13 confirm 100
COc1cccc(-c2nc(NC(C)(C)C)c3ccccc3n2)c1O	none
O=C(COC(=O)Cc1cccs1)NCC(=O)Nc1ccc(F)cc1	none (no result: NALP1 yeast inh)
Cc1cccc2c1-c1sc(C(=O)NCCCN3CCCC(C)C3)cc1CO2 (configuration not stated)	UBC13 polyUb 66.6 | Casp3 counter inactive | UBC13 confirm 96.9
O=C(CCCn1c(=S)[nH]c2ccsc2c1=O)NCCc1ccccc1	UBC13 polyUb 55.6 | Casp3 counter inactive | UBC13 confirm inconclusive
CN(C)CCN(C(=O)c1ccc(S(=O)(=O)N2CCCC2)cc1)c1nc2ccc(Br)cc2s1	none
COc1ccccc1CNC(=O)COC(=O)c1ccc(C)c(S(=O)(=O)N2CCCCC2)c1	none
O=C1CC(c2ccccc2Cl)c2c(sc3c(=O)[nH]c(CCl)nc23)N1 (configuration not stated)	none (no result: NR3A LBD binder, dFosB activator)
COc1ccc(/C(=N/Nc2ncnc3ccccc23)C(=O)O)cc1	none
O=C(CSC1=NS(=O)(=O)c2ccccc21)Nc1ccccc1	UBC13 polyUb 47.4 | Casp3 counter inactive | UBC13 confirm inactive
Oc1ccc2ccccc2c1CNc1ccccc1	none (no result: NALP1 yeast inh, Yeast superoxide, UBC13 polyUb)
Cc1ccccc1Cn1c(=O)n(Cc2ccco2)c(=O)c2ccccc21	none
O=C1c2cccc3cccc(c23)C(=O)N1CC1CCN(CC(O)COCc2ccc3c(c2)OCO3)CC1 (configuration not stated)	UBC13 polyUb 95 | Casp3 counter inactive | UBC13 confirm 103
N#Cc1cccc(NC(=O)COC(=O)c2ccccc2Sc2ccccc2C#N)c1	none
CCc1nnc(NC(=O)c2ccc(-c3ccc(C(C)=O)cc3)o2)s1	none (no result: NALP1 yeast inh)
O=C1Nc2cc(C(=O)NCCCN3CCOCC3)ccc2S/C1=C/c1cccc(Cl)c1	UBC13 polyUb 57 | Casp3 counter inactive | UBC13 confirm 72
C#CCOCCOCCOCCNc1nc(N2CCN(C(=O)[C@H](CCCCN)n3cc([C@@H](N)C(C)CC)nn3)CC2)nc(N2CCN(C(=O)[C@H](Cc3cc4ccccc4[nH]3)n3cc([C@@H](N)C(C)CC)nn3)CC2)n1 (some centres not stated)	dFosB activator 63, UBC13 polyUb 111 (no result: NALP1 yeast inh) | Casp3 counter inactive | UBC13 confirm 114
CCCCCc1cc(=O)oc2c(C(CCN3CCCC3)c3ccc(N(C)C)cc3)c(OC)cc(OC)c12 (configuration not stated)	UBC13 polyUb 81.7 | Casp3 counter inactive | UBC13 confirm inactive
CC(C)=CCc1c(-c2ccc(O)cc2O)oc2cc3c(c(O)c2c1=O)C=CC(C)(C)O3	NR3A LBD binder 31, UBC13 polyUb 50 (no result: NALP1 yeast inh, dFosB activator) | Casp3 counter inactive | UBC13 confirm inactive
Cn1cc([N+](=O)[O-])c(C(=O)N2CCN(Cc3ccc4c(c3)OCO4)CC2)n1	none
C#CCOCCOCCOCCNc1nc(N2CCN(C(=O)CCCCCCCCCCNC(=O)Cn3cc(CCCCCN)nn3)CC2)nc(N2CCN(C(=O)CCCCCCCCCCNC(=O)Cn3cc(C[C@@H](C)O)nn3)CC2)n1	NR3A LBD binder 30.3, dFosB activator inconclusive, UBC13 polyUb 114.1 (no result: NALP1 yeast inh) | Casp3 counter inactive | UBC13 confirm 113.7
CCCC1(c2ccccc2)NC(=O)N(CC(=O)NCc2ccc(OC)cc2)C1=O (configuration not stated)	none
CNC(=O)c1ccccc1NC(=O)c1cccc(S(=O)(=O)N2CCC(C)CC2)c1	UBC13 polyUb 50.2 | Casp3 counter inactive | UBC13 confirm 58.0
Cc1ccc(C(=O)O/N=C(\N)c2ccc(Br)cc2)cc1C	none
CN(C)CCCNC(=O)C(=O)NCC1OCCN1S(=O)(=O)c1cccs1 (configuration not stated)	UBC13 polyUb 46 | Casp3 counter inactive | UBC13 confirm inactive
c1ccc2c(C[C@@H]3CNCCN3CCCCC3CCCCC3)cccc2c1	dFosB activator inconclusive, UBC13 polyUb 74 (no result: NALP1 yeast inh) | Casp3 counter inactive | UBC13 confirm 61
Cc1ccc(NC(=O)CC2SC(=NCC3CCCO3)NC2=O)cc1Cl (configuration not stated)	none
CCN1C(=O)CC(c2ccccc2)N(C2CCCC2)c2nc(Nc3ccc(C(=O)NC4CCN(C)CC4)cc3OC)ncc21 (configuration not stated)	UBC13 polyUb 61.0 (no result: NALP1 yeast inh) | Casp3 counter inactive | UBC13 confirm inactive
CCCCCc1cc(=O)oc2c(C(CCN(CC)CC)c3ccc(OC)cc3)c(OC)cc(OC)c12 (configuration not stated)	UBC13 polyUb 82.8 | Casp3 counter inactive | UBC13 confirm 76.2
